Data on twelve compounds can be found in PubChem BioAssay (NCATS).

The source made the active and inactive calls. The call rests on the fitted dose curve.

The assay can be described thus: qHTS drug screen for cell cycle checkpoint inhibitors in PARPi-resistant BRCA-mutant ovarian cancer cell lines. (AID 1963452). The conditions noted are these: PEO1/OlaR viability, CellTiter-Glo luminescence, 96 h; for Z-AUC: stronger effect = lower value. The essentials: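 PEO1, PEO4 and PEO1/OlaR ovarian cancer cells, 600 per well, exposed 96 h at 37C to a dilution series. Viability read by CellTiter-Glo luminescence, normalized to DMSO and empty wells; activity summarized as Z-AUC.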
In general terms: Quantitative high-throughput screening tests each substance at several concentrations.

Setting [1] is: measured here: PEO1 parental Z-AUC.
Potency means the concentration at half of the fitted maximal effect.

For the compound `COc1ccccc1N1CCN(CCN(C(=O)C2CCCCC2)c2ccccn2)CC1`, the Z-AUC is 0.61 (inactive). Under setting [1], the Z-AUC worked out at 0.37. In addition, the Z-AUC (measured here: PEO4 Z-AUC) was determined as 0.876.

For the compound `CCOc1cc(CC(=O)N[C@@H](CC(C)C)c2ccccc2N2CCCCC2)ccc1C(=O)O`, the Z-AUC was 0.686 (inactive). Under setting [1], the Z-AUC turned out to be 0.341. For the same compound, the Z-AUC (measured here: PEO4 Z-AUC) is 0.628.

With `CN(C)c1ccc2nc3ccc(=[N+](C)C)cc-3sc2c1`, the Z-AUC is -0.652 (inactive). Also, under setting [1], the Z-AUC is -0.738. For the same compound, under “measured here: PEO4 Z-AUC”, the Z-AUC is -0.606.

Regarding `N[C@@H](Cc1cc(I)c(Oc2cc(I)c(O)c(I)c2)c(I)c1)C(=O)O`, the Z-AUC is -1.16 (inactive). Further, the Z-AUC under setting [1] is -0.336. Moreover, the Z-AUC (measured here: PEO4 Z-AUC) is -0.169.

Take `CCC1=C(C)CN(C(=O)NCCc2ccc(S(=O)(=O)NC(=O)NC3CCC(C)CC3)cc2)C1=O` (configuration not stated): the Z-AUC is -0.196 (inactive). For the same compound, the Z-AUC under setting [1] was 0.246. In addition, for the setting “measured here: PEO4 Z-AUC”, the Z-AUC was found to be 0.144.

In the case of `O=c1c(O)c(-c2ccc(O)cc2O)oc2cc(O)cc(O)c12`, the Z-AUC was 1.32 (inactive). Under setting [1], the Z-AUC turned out to be 1.13. Besides, the Z-AUC (measured here: PEO4 Z-AUC) is 1.21.

`CC(C)c1ccc2c(c1)c(SC(C)(C)C)c(CC(C)(C)C(=O)O)n2Cc1ccc(Cl)cc1`: the Z-AUC was 1.24 (inactive). Also, under setting [1], the Z-AUC is 0.791. Also, the Z-AUC (measured here: PEO4 Z-AUC) stood at 0.661.

Regarding `C=C(c1ccc(C(=O)O)cc1)c1cc2c(cc1C)C(C)(C)CCC2(C)C`, the Z-AUC was 1.36 (inactive). Further, the Z-AUC under setting [1] stood at 0.659. Moreover, the Z-AUC (measured here: PEO4 Z-AUC) worked out at 0.161.

Take `S=c1nc[nH]c2nc[nH]c12`: the Z-AUC is -0.8 (inactive). The Z-AUC under setting [1] was -0.506. The Z-AUC (measured here: PEO4 Z-AUC) was -0.594.

With `O=C(O)c1cn(-c2ccc(F)cc2)c2cc(N3CCNCC3)c(F)cc2c1=O`, the Z-AUC is 0.692 (inactive). For the same compound, the Z-AUC under setting [1] was found to be 0.709. Besides, where the note is “measured here: PEO4 Z-AUC”, the Z-AUC worked out at 0.947.

Regarding `CC(=O)O[C@H]1C(=O)[C@@]2(C)C([C@H](OC(=O)c3ccccc3)[C@]3(O)C[C@H](OC(=O)[C@H](O)[C@@H](NC(=O)c4ccccc4)c4ccccc4)C(C)=C1C3(C)C)[C@]1(OC(C)=O)CO[C@@H]1C[C@@H]2O` (some centres not stated), the Potency was 7.8 nM (active).

For the compound `CC(C)C[C@H](NC(=O)[C@H](Cc1ccccc1)NC(=O)c1cnccn1)B(O)O`, the Potency is 9.8 nM (active).
